E coli Lon inh – E. coli protease La inhibition. P0A9M0. AID 602123. 360,000 compounds, 0.42% hits. inhibition, % at 7.94 µM. purified E. coli Lon protease, fluorescence polarization; in the data active means inhibition above about 13%, passing the limit was not always enough;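 further: 0% = enzyme with probe and DMSO and 100% = no enzyme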
BCLXL inh – blocks human Bcl-xL binding to Bim BH3 peptide; GST-Bcl-xL / FITC-Bim BH3 peptide fluorescence polarization; AID 2129; 320,000 compounds, 0.7% hits; inhibition, % at 10.9 µM;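 active means inhibition above the mean of all tested compounds plus 3 SD, cutoff set per campaign, cut at about 30% in these data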;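 further: 0% = DMSO wells and 100% = unlabeled Bim-BH3 peptide competitor; inhibitors lower millipolarization by displacing the labeled peptide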
GLD-1 TGE inh – GLD-1-TGE RNA interaction inhibition (C. elegans); Q17339; purified GLD-1 + fluorescein TGE RNA, fluorescence polarization; inhibition, % at 5.96 µM; 320,000 compounds, 0.44% hits; AID 2280;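 active means percent inhibition above a per-plate cutoff, the plate mean of test compounds plus 3 SD, cut at about 30% in these data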;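 further: 0% = DMSO wells with GLD-1 and probe and 100% = wells lacking GLD-1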
Target sequence (Q17339 whole entry, looked up): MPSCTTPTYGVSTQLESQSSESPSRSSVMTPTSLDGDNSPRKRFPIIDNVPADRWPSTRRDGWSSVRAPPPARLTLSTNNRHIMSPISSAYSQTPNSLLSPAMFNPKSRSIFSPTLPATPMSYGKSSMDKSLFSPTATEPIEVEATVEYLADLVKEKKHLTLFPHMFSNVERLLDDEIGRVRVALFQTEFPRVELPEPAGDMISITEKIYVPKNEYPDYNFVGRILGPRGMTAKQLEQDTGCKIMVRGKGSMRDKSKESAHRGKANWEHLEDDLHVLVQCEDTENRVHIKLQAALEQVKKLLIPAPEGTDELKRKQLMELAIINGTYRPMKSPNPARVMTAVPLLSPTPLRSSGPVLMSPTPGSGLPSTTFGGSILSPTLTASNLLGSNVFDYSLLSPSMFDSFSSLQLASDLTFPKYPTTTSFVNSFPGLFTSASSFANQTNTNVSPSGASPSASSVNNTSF
MEX-5 binding – C. elegans MEX-5 TCR-2 RNA binding activity. 300,000 compounds, 0.38% hits. MEX-5/FITC-TCR2 RNA binding, fluorescence polarization; active compounds read low. Q9XUB2. activity score (negative = inhibition of binding), % at 10 µM;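 active means inhibition past about -25% in most replicates, and total fluorescence under double the plate's negative control median, limit read from the data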;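 further: 0% = DMSO and -100% = 5 µM competing unlabeled TCR2 RNA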
MCL1-BIM inh – MCL1-BIM-BH3 interaction inhibition (human); Q07820; GST-MCL1 / FITC-Bim-BH3 fluorescence polarization; inhibition, % at 10.9 µM; 320,000 compounds, 0.68% hits; AID 2057;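 active means inhibition above the mean inhibition of all tested compounds plus 3 SD, set per campaign, cut at about 40% in these data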;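 further: 0% = DMSO wells and 100% = unlabeled Bim-BH3 peptide control; higher means more loss of mP so more displacement of Bim peptide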
GLD-1 TGE cf – confirmation of C. elegans GLD-1 TGE RNA binding inhibitors; 550 compounds, 10% hits; shares compounds with GLD-1 TGE inh; AID 2459; GLD-1/FL-TGE RNA fluorescence polarization, biochemical; inhibition, % at 5.96 µM;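 active means average inhibition across triplicates above the hit cutoff set in the primary screen, cut at about 32% in these data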;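 further: 0% = GLD-1 with RNA probe and DMSO and 100% = wells lacking GLD-1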
Numbers without * were called inactive; · = no result shown. Only some compounds are listed: those with a hit (about 1.4% of all), similar ones and a draw of the others.

SMILES | E coli Lon inh | BCLXL inh | GLD-1 TGE inh | MEX-5 binding | MCL1-BIM inh | GLD-1 TGE cf
CCCN(CC(=O)Nc1ccccc1OC)C(=O)c1ccc2c(c1)NC(=O)C(C)S2 (stereo unspecified) | -3 | 3 | 3 | · | -1 | ·
CCC(C)c1ccccc1NC(=O)COC(=O)C1=NN(c2ccccc2)C(=O)CC1 (stereo unspecified) | -5 | · | 10 | · | · | ·
CCOc1ccc(-c2noc(-c3cccnc3)n2)cc1OCC | -1 | 1 | 102* | · | 3 | -2
Cc1ccc(C)c(NC(=S)NCc2ccc3[nH]c4c(c3c2)CCCC4)c1 | 0 | 55* | 59* | 1 | 15 | -4
COCCNc1ccc([N+](=O)[O-])cc1C(=O)Nc1cccc(C)n1 | -1 | 5 | 68* | -2 | 4 | 1
COc1cc(NCCCCC(C)N)c2nccc(C)c2c1 (stereo unspecified) | 3 | · | · | · | · | ·
COc1ccc(-c2sc(NC(=O)c3ccc(C)cc3)nc2-c2ccc([N+](=O)[O-])cc2)cc1 | 3 | -10 | -12 | 3 | -18 | ·
CCC(C)(C)NC(=O)C(c1cccc(OC)c1OC)N(CCC(C)C)C(=O)CCC(=O)Nc1cc(C)on1 (stereo unspecified) | 1 | 0 | -3 | 0 | -2 | ·
CCOC(=O)CSc1ccc(-c2nc3ccccc3[nH]2)cn1 | -4 | 3 | -4 | 3 | 2 | ·
CN(CCc1ccccc1)C1CCCN(S(=O)(=O)N(C)C)C1 (stereo unspecified) | 0 | -2 | 65* | 0 | 9 | 0
O=C(NNC(=S)NC(=O)c1ccccc1[N+](=O)[O-])c1ccccc1[N+](=O)[O-] | -2 | 6 | -2 | -21 | 17 | ·
CC(Nc1ccc(Br)cc1)C(=O)NC(=O)NC1CCCCC1 (stereo unspecified) | 5 | · | · | · | · | ·
O=C(COC(=O)/C=C/c1cccc(Cl)c1)Nc1ccccc1-c1ccccc1 | · | -1 | 47* | 1 | 5 | -2
Cc1ccc(C2=Nc3ccccc3NC(C)(c3ccc(C)o3)C2)o1 (stereo unspecified) | 14 | 40* | 44* | 0 | 36 | -2
CCOC(=O)C1(C)CCCN(C(=O)c2cc(OC)c(OC)c(OC)c2)C1 (stereo unspecified) | -10 | · | · | · | · | ·
COC(=O)CP(=O)(c1ccccc1)c1ccccc1 | -6 | 32* | 39* | 0 | 37 | -1
COc1ccc([N+](=O)[O-])cc1NC(=S)NC(C)=O | 1 | 3 | -5 | -1 | 0 | ·
CN(C)c1ccc(-c2ccnc3c2CC(C)(C(=O)NCc2cccc(Cl)c2)O3)cc1 (stereo unspecified) | 3 | · | · | · | · | ·
O=C1/C(=C/c2cccs2)SC(=S)N1NS(=O)(=O)c1ccccc1 | 6 | 6 | -11 | -6 | 11 | ·
O=C(O)C1Sc2[nH]c(=O)sc2C2c3cc(Br)ccc3OC(=O)C12 (stereo unspecified) | -11 | 38* | 54* | · | 45* | -2
COc1ccc2c(c1)CC/C(=C\c1ccc(C)o1)C2=O | -28 | 43* | 39* | -2 | 48* | -12
Nc1c(NCCC2=CCCCC2)c(=O)[nH]c(=O)n1Cc1ccccc1 | 7 | 42* | 48* | -50* | 41* | -2
CC(C)Sc1nc2ccccc2c(=O)[nH]1 | -19 | 0 | -1 | 0 | -1 | ·
CCN(Cc1ccncc1)C(=S)Nc1c(C)cccc1C | 3 | 44* | 37* | -1 | 47* | 4
CC1Oc2ccccc2N(CC(=O)NCCN2CCOCC2)C1=O (stereo unspecified) | 7 | 31* | 37* | 1 | 49* | 4
SMILES | E coli Lon inh | BCLXL inh | GLD-1 TGE inh | MEX-5 binding | MCL1-BIM inh | GLD-1 TGE cf
CC1CCN(c2oc(-c3ccc(F)cc3)nc2C#N)CC1 | 11 | 2 | 34* | 2 | 11 | -1
COc1ccc(S(=O)(=O)NCc2ccccn2)cc1C | -6 | · | · | · | · | ·
Cn1c(=O)c2cc(NCc3ccccc3)nnc2n(C)c1=O | -2 | 46* | 32* | -3 | 44* | 5
Cc1ccc(S(=O)(=O)NNC(=S)Nc2ccc(Cl)cc2)cc1 | -2 | -6 | 0 | -3 | -7 | ·
C=CCN1C=C2C(=O)C(C)(OC(=O)C3CCCC3)C(=O)C=C2C=C1c1ccsc1 (stereo unspecified) | 16 | 31* | 32* | -6 | 38 | 3
O=C(CNC(=O)c1ccccc1F)c1ccccc1 | 0 | 5 | 9 | -2 | 5 | ·
CC(=O)c1c(C)[nH]c(C(=O)CN2CCN(S(=O)(=O)c3ccccc3[N+](=O)[O-])CC2)c1C | -13 | 1 | -4 | · | 4 | ·
